The campaign covered roughly 52,000 compounds. About 4,300 (8.3%) were called active. No stated cut-off is given here; in the data, active means survival mostly below about 52% (no sharp cut-off); inactive means mostly above about 56%. The list comes from a sample in which actives are over-represented; it also holds similar structures and randomly drawn compounds.

For the assay, the system named is DeltatarO mutant. Description: S. aureus survival, RN4220 and DeltatarO strains – OD600, teichoic acid synthesis inhibitors, primary screen (AID 463173). Conditions: S. aureus RN4220 wild type/DeltatarO growth, OD600, 18 h, stronger effect = lower value, screened at 18.75 µg/mL (by protocol).
Turning to `COc1cc(C(=O)Nc2c(C(=O)Nc3ccccc3F)oc3ccccc23)cc(OC)c1OC`, the survival was 52% (inactive).
Next, `CC(C)CC(=O)NCC1(N(C)C)CCCCC1`: 84% (inactive); `Cc1ccc2nc(-c3ccc(N4CCOCC4)cc3)c(Nc3ccccc3C)n2c1`: 71% (inactive).
As for `CCOc1ccccc1N(CC)C(=O)c1cc2c(=O)[nH]c3ccc(C)cc3c2s1`, the survival is 74% (inactive).
For `COc1ccc(-c2nc3cc(NC(=O)COc4ccc(C)c(C)c4)ccc3o2)cc1`, the survival is 84% (inactive).
Next, `CCCC12CN3CC(CCC)(CN(C1)C3c1c(C)[nH]c(=O)[nH]c1=O)C2=O` (stereo unspecified): 109% (inactive); `CCN(Cc1nc(-c2ccc(OC)c(OC)c2)no1)S(=O)(=O)c1ccc(OC)cc1`: 47% (inactive).
Next, `COC(=O)c1ccc(NC(=O)CCOc2ccccc2)cc1`: 69% (inactive); `O=C(O)c1ccc(N2CCOCC2)cc1`: 80% (inactive).
Next, `CCCN(CCC)C(=O)CSc1nnc2cc(C)c3ccccc3n12`: 76% (inactive); `O=C(COc1ccccc1F)Nc1nnc(S(=O)(=O)N2CCCCCC2)s1`: 51% (active).
On to `COc1ccc(/C=C/C(=O)Nc2ccc3nc(N4CCC(C)CC4)cc(C)c3c2)cc1OC`, for which the survival was 51% (inactive).
Next, `CC(=O)N1CCc2cc(Br)cc(S(=O)(=O)CCC(=O)N3CCN(c4ccc(F)cc4)CC3)c21`: 67% (inactive); `CCn1c(C(=O)NCc2ccccc2Br)cc2oc3ccccc3c21`: 48% (inactive); `CCOCCCNc1nc2cc(OC)c(OC)cc2c2nc(-c3ccccc3)nn12`: 44% (active).
On to `CCOc1cccc2cc(-c3nc4ccc(C(=O)O)cc4[nH]3)c(=O)oc12`, for which the survival was 69% (inactive).
Under `COc1ccc(S(=O)(=O)Nc2cccc(-c3ccc(N4CCCCCC4)nn3)c2)c(OC)c1` stands 74% (inactive).
Next, `COc1ccc(N2CCN(C(=O)C(CC(C)C)NS(=O)(=O)c3ccc4nc(C)sc4c3)CC2)cc1` (stereo unspecified): 77% (inactive); `Cc1ccc(NC(=O)CSc2nc3nccnc3c(=O)n2CCc2c[nH]c3ccccc23)cc1`: 82% (inactive); `COc1ccc(C2(C(=O)O)CCCC2)cc1OC`: 107% (inactive).
As for `CCN1CCN(CCCNC(=O)Cn2c(-c3cccs3)cc3ccccc32)CC1`, the survival was 78% (inactive).
Under `Cc1ccc(S(=O)(=O)NCC(c2ccc(N(C)C)cc2)N2CCCC2)cc1` (stereo unspecified) stands 98% (inactive).
Under `COc1ccc(C(=O)N(Cc2ccc(N(C)C)cc2)CC2CCCO2)cc1` (stereo unspecified) stands 63% (inactive); under `O=C(NCc1ccccc1Cl)c1cnc2sc(N3CCOCC3)nn2c1=O`, 71% (inactive); under `COc1ccc(N(CC(C)C)S(=O)(=O)c2nnc(NC(=O)c3ccco3)s2)cc1`, 41% (active).
On to `Cc1ccc(NC(=O)CN2C=NS(=O)(=O)c3ccccc32)c(C)c1`, for which the survival is 99% (inactive).
Take `CSc1ccc(CCNC(=O)CCCn2c(=O)c3cccn3c3ccccc32)cc1`: the survival was 42% (active).
Next, `Cn1c(=S)[nH]c2c(c1=O)C1(CCCC1)Cc1ccccc1-2`: 80% (inactive); `Cc1oc2ncn(CC(C)C)c(=O)c2c1C(=O)Nc1ccc(Cl)cn1`: 86% (inactive); `COc1ccc(NC(=O)CSc2nnc(-c3nonc3NC(C)=O)n2-c2ccccc2)cc1`: 60% (active).
Next, `CC(=O)N1CCN(CCN2C(=O)C3C4c5ccccc5C(c5ccccc54)C3C2=O)CC1` (stereo unspecified): 94% (inactive); `O=c1cc(COc2ccccc2Cl)nc2scc(-c3ccccc3)n12`: 81% (inactive).
Next, `COc1cccc(NC(=O)C(=O)NCC(c2cccnc2)N2CCN(c3ccccc3)CC2)c1` (stereo unspecified): 97% (inactive); `Cc1noc(NS(=O)(=O)c2ccc(NC(=O)COc3ccccc3Br)cc2)c1C`: 53% (inactive); `CCN(CC)c1ccc(NC(=O)C2CCN(S(=O)(=O)c3ccc4c(c3)oc(=O)n4C)CC2)c(C)c1`: 90% (inactive).
Take `CC1CCN(S(=O)(=O)c2ccc3c(c2)N(CC(=O)O)C(=O)CO3)CC1`: the survival was 94% (inactive).
Turning to `Cc1ccc(C(=O)Nc2nc3nc(C)cc(=O)n3[nH]2)cc1`, the survival was 91% (inactive).
Under `CCc1cccc(CC)c1-n1nnc2c(sc3nc(C)cc(C)c32)c1=O` stands 83% (inactive); under `O=C(CSc1nc2c([nH]c3ccccc32)c(=O)n1-c1cccc(Cl)c1)N1CCc2ccccc21`, 73% (inactive).
Next, `CCC(C(=O)Nc1cc(F)ccc1F)n1nc(-c2cc(C)ccc2C)ccc1=O` (stereo unspecified): 38% (active); `CCOc1ccccc1C(=O)Nc1cccc2ccc(C)nc12`: 68% (inactive); `COCCNC(=O)CSc1c2c(nc3cc(Cl)ccc13)CCCC2`: 71% (inactive).
Under `Cc1ccc(NC(=O)N(Cc2cn(C)c3ccccc23)C2CCCCC2)cc1C` stands -13% (active); under `O=C(CCCn1c(=O)c2cccn2c2ccccc21)NCc1ccccc1Br`, 43% (active).
Consider `O=C1CN(C(=O)COc2ccc(Cl)cc2Cl)C(c2ccccc2)c2cc(F)ccc2N1` (stereo unspecified), for which the survival was 88% (inactive).
Next, `Cc1cc(C)cc(NC(=O)C2CCN(S(=O)(=O)c3cn(C)cn3)CC2)c1`: 98% (inactive); `Cn1c(=O)c2c(nc(SCC(=O)Nc3ccccc3F)n2Cc2ccc(Cl)cc2)n(C)c1=O`: 80% (inactive); `CCC1Oc2ccc(C)cc2N(CC(=O)NCc2ccc(F)cc2)C1=O` (stereo unspecified): 70% (inactive).
Under `CCN(c1ccccc1)S(=O)(=O)c1nnc(NC(=O)C(C)(C)C)s1` stands 49% (inactive); under `CCOc1ccc(NC(=O)C(CC(C)C)N2Cc3ccccc3C2=O)cc1` (stereo unspecified), 130% (inactive); under `COc1ccc(-n2ccn(Cc3ccccc3Cl)c(=O)c2=O)cc1OC`, 61% (inactive).
Under `CCc1ccc(CNC(=O)CCSCc2ccccc2F)cc1` stands 96% (inactive).
In the case of `Cc1ccc(CNC(=O)CSc2n[nH]c(-c3ccc(F)cc3)n2)cc1`, the survival is 122% (inactive).
Next, `CCCCS(=O)(=O)c1oc(-c2cccs2)nc1S(=O)(=O)c1ccccc1`: -5% (active).
Next, `CCOc1ccc(N(CC(=O)Nc2ccc3c(c2)OCO3)S(=O)(=O)c2ccccc2)cc1`: 87% (inactive).
Next, `O=C(Nc1ccc(C(F)(F)F)cc1)c1cc(S(=O)(=O)NC2CCCCC2)ccc1F`: 92% (inactive); `Cc1cc(OCC(=O)Nc2cc(-c3nc4ccccc4[nH]3)ccc2C)ccc1Cl`: 96% (inactive).
Consider `O=C(Nc1nnc(S(=O)(=O)N2CCc3ccccc32)s1)c1cccc(Cl)c1`, for which the survival was 1% (active).
Under `Nc1c(C(=O)Nc2ccccc2Cl)c2ccccn2c1C(=O)c1ccc(Cl)cc1` stands 80% (inactive); under `Fc1ccc(Nc2nc(SCc3cccc(Cl)c3)nc3ccccc23)cc1`, 70% (inactive); under `CCOC(=O)c1ccc(NS(=O)(=O)c2ccc3c(c2)n(C)c(=O)n3C)cc1`, 96% (inactive).
Under `CCCC(=O)N1CCCC(c2nc(-c3ccc(OC)cc3)no2)C1` (stereo unspecified) stands 82% (inactive); under `Cc1cccc(N2CCN(C(=O)c3ccc4c(c3)N(Cc3ccccc3)C(=O)c3ccccc3S4(=O)=O)CC2C)c1` (stereo unspecified), 63% (inactive); under `O=C(Nc1ccc(OC(F)(F)F)cc1)c1noc2c1CCCC2`, 65% (inactive).
Under `Cc1ccc(NC(=O)C(=O)c2cc(C)n(-c3ccc(F)cc3)c2C)cc1C` stands 89% (inactive); under `O=C1CCCc2c1cc(C(=O)N1CCOCC1)c(=O)n2-c1ccccc1`, 69% (inactive).
Consider `COc1ccc(-c2cc(-c3ccccc3)nc3c2COc2ccc(F)cc2-3)cc1`, for which the survival is 73% (inactive).
Under `CCc1ccc(CNC(=O)c2ccc(-c3nc(CS(=O)(=O)c4ccccc4)c(C)o3)cc2)cc1` stands 54% (inactive); under `Cc1cccc(N2CCN(C(=O)c3cnc4c(C)cccn4c3=O)CC2C)c1` (stereo unspecified), 32% (active).
For `Cc1ccccc1Cn1nnc2c(=O)[nH]c(C3CCCN(C(=O)c4ccc(F)cc4)C3)nc21` (stereo unspecified), the survival was 114% (inactive).
Next, `COC(=O)C1=NN(C(=O)c2cccc(OC)c2)C(C)(O)C1` (stereo unspecified): 104% (inactive); `O=C(COc1ccc(Cl)cc1)Nc1ccc(O)c(-c2nc3ccccc3s2)c1`: 94% (inactive); `O=C(CCn1c(=O)c2cccn2c2cccnc21)N1CCN(c2cccc(Cl)c2)CC1`: 46% (active).
Under `CCOC(=O)c1cnc2cc(Cl)c(OC)cc2c1Nc1ccc(Br)cc1C` stands 102% (inactive).
Turning to `COc1ccc(N(C(=O)c2ccc(Cl)cc2)S(=O)(=O)c2ccc(C)cc2)cc1`, the survival is 68% (inactive).
Next, `COc1ccc(NC(=O)c2ccc3c(=O)n4nc(Nc5cccc(Cl)c5C)sc4nc3c2)cc1`: 67% (inactive).
Under `CCOC(=O)N1CCc2c(sc3c2c(=O)n(Cc2ccccc2)c(=O)n3CC(=O)Nc2cccc(CC)c2)C1` stands 71% (inactive).
Under `CCc1ccc(OCC(=O)Nc2ccc3c(c2)c2ccccc2n3CC)c(Br)c1` stands 6% (active).
Turning to `CCCN(CCC)c1nc(-c2ccccc2F)nc2ccccc12`, the survival was 4% (active).
Under `CCc1cccc2sc(N3CCN(C(=O)C4CC4)CC3)nc12` stands 94% (inactive); under `CC(=O)Nc1nonc1-c1nnc(SCC(=O)Nc2ccccc2Cl)n1C`, 50% (inactive); under `CCCc1c(C)c2ccc(O)c(CN3CCN(c4ccc(F)cc4)CC3)c2oc1=O`, 52% (inactive).
As for `Cc1cc(C)cc(NC(=O)Cn2c(C(F)(F)F)nc3ccccc32)c1`, the survival is 67% (active).
Next, `COc1ccc(CNCCC(c2ccc(C)cc2)c2ccco2)cc1` (stereo unspecified): 64% (inactive); `O=C1C2C(C(=O)N1CC1CCCO1)C1C=CC2C12CC2` (stereo unspecified): 80% (inactive).
Under `Cc1ccc2oc(-c3cc(NC(=O)Cc4ccccc4)ccc3Cl)nc2c1` stands 52% (active); under `CCOC(=O)Cn1c(=O)sc2ccccc21`, 94% (inactive).
Next, `Cc1nn2c(C)c(C(=O)N3CCN(c4ccc(Cl)cc4)CC3)cnc2c1-c1ccc(F)cc1`: 88% (inactive); `COc1ccc(OCCSc2nc3ccccc3n2CC(=O)N2CCOCC2)cc1`: 51% (inactive); `Cc1ccc(NC(=O)c2c(NC(=O)Cc3ccccc3)sc3c2CCC3)cc1`: 24% (active).
As for `Fc1ccc(C(Nc2ccccc2Cl)c2nnc(-c3ccccc3Cl)o2)cc1` (stereo unspecified), the survival is 83% (inactive).

(Values after PubChem BioAssay AID463173 (ICCB-Longwood Screening Facility, Harvard Medical School, 2010).)
